# Source: PubChem BioAssay (several laboratories)
# Sampled rows, rich in hits. Any-hit rate of the full collection: about 2.6%.
# NOD2-RIPK2 inh: NOD2-RIPK2 binding disruptors in cells, primary screen, fluorescence, CHO cells, BLA complementation | Receptor-interacting serine/threonine-protein kinase 2 (Homo sapiens), O43353 | CCF4 ratio | inhibition, % at 4.98 µM | 360,000 compounds, 0.38% hits; in the data active = inhibition above about 21%;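 note: 0% = vehicle only and 100% = reference blocker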
# TLR9-MyD88 block: inhibitors of TLR9-MyD88 association in cells, primary screen, cell-based, CHO, BLA complementation, fluorescence; 340,000 compounds, 0.21% hits; Toll-like receptor 9 (Homo sapiens) + Myeloid differentiation primary response protein …; inhibition, % at 4.98 µM; CCF4 FRET ratio;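 active = inhibition above the mean over all tested compounds plus 3 SD, cut at about 21% in these data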;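 note: 0% = DMSO only wells and 100% = clavulanate BLA inhibitor control wells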
# Exocytosis inh: LAMP-1 surface exposure blockers, TALL-104 cells – cell-based, flow cytometry, MLPCN library, primary screen | inhibition, % at 10 µM | AID 651702, 2012 | TALL-104 LAMP-1 surface exposure; cells stimulated with thapsigargin and PMA | 360,000 compounds, 0.66% hits;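 active = inhibition above about 55%, limit read from the data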
# PRMT1 inh: PRMT1 methyltransferase inhibitors, primary screen, biochemical, fluorescence polarization; Protein arginine N-methyltransferase 1 (Homo sapiens), Q99873; recombinant PRMT1, activity-based probe fluorescence polarization; inhibition, % at 2.79 µM; 370,000 compounds, 1.3% hits;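 active = inhibition above about 21% made by adding two undisclosed values, limit read from the data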
# TLR4 MyD88 comp: inhibitors of TLR4-MyD88 association in cells, primary screen, cell-based, HeLa CL3-4, BLA complementation, FRET ratio | HeLa CL3-4 TLR4/MyD88 BLA complementation | AID 861, 2007 | inhibition, % at 8.4 µM | 200,000 compounds, 0.18% hits; in the data active = inhibition above about 25%;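 note: 0% = vehicle and 100% = reference inhibitor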
# ABHD5-PLIN5 inh: ABHD5-PLIN5 interaction inhibitors, primary screen, cell lysate, split luciferase complementation, luminescence. AID 602281, 2012. Split G. princeps luciferase complementation, 4 h. 360,000 compounds, 0.78% hits. Perilipin-5 (Homo sapiens) + 1-acylglycerol-3-phosphate O-acyltransferase ABHD5 (Homo …. inhibition, % at 4 µM;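 active = inhibition above the mean inhibition across every tested compound plus 3 SD, cut at about 22% in these data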;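 note: 0% = DMSO only wells and the 100% control is not disclosed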
# Target sequence (Q00G26 whole entry, looked up): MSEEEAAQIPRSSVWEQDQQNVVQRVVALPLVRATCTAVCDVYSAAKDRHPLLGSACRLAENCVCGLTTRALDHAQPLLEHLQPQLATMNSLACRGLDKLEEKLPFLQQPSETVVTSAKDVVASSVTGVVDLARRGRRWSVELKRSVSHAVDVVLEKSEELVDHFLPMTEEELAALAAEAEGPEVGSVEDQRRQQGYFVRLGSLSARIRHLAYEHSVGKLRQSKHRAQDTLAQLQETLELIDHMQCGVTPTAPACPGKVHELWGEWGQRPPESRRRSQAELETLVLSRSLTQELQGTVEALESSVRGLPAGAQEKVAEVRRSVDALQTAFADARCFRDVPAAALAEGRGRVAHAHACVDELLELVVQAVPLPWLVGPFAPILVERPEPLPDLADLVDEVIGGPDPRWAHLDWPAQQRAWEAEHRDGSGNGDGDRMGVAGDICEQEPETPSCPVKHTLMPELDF
# Target sequence (Q8WTS1 whole entry, looked up): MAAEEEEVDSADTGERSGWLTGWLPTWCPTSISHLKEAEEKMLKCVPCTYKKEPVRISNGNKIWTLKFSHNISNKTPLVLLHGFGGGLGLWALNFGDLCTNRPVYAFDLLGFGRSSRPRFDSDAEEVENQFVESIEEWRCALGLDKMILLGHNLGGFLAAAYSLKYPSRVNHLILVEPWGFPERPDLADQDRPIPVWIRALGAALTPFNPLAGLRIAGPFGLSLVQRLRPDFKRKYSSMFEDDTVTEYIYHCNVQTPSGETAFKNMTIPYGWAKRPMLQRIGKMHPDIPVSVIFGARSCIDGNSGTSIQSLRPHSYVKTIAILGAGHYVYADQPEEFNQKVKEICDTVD
# Granule exo CP1: inhibitors of lytic granule exocytosis, confirmation, TALL-104 cells, flow cytometry, Cherry Pick01 | inhibition, % at 10 µM | AID 651954, 2012 | shares compounds with Exocytosis inh | LAMP-1 externalization; stimulated with PMA plus thapsigargin | 1,500 compounds, 11% hits; in the data active = inhibition above about 60%;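 note: 0% = stimulated vehicle wells and 100% = unstimulated wells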
# * hit, by the source's call; · = no result given.
SMILES,NOD2-RIPK2 inh,TLR9-MyD88 block,Exocytosis inh,PRMT1 inh,TLR4 MyD88 comp,ABHD5-PLIN5 inh,Granule exo CP1
COC(=O)/N=C/c1c(NCc2ccccc2)nc2c(C)cccn2c1=O,-5,6,0,-3,-3,1,·
CCOC(=O)c1ccc(NC(=O)COc2ccc(CNC3CCCCC3)cc2OC)cc1,-3,2,60*,-2,2,8,-12
CCCCn1c(N2CCC(Cc3ccccc3)CC2)nc2c1c(=O)[nH]c(=O)n2C,1,5,88*,0,0,6,4
FC(F)(F)c1cccc(Cc2noc(CN3CCC(c4ccncc4)CC3)n2)c1,-9,0,1,-1,1,1,·
COc1ccc(C(=O)C2CCCN(C(=O)c3cccnc3OC)C2)cc1F (stereo not given),-5,5,77*,-5,7,4,-15
Cc1[nH]c2ccccc2c1CC(=O)Nc1ccc(Nc2cccnc2)c(-c2cc(F)cc(F)c2)c1,·,·,·,6,·,·,·
COC(=O)C1=C(C)NC(C)=C(C(=O)OC)C(N2C(=O)CCC2=O)C1 (stereo not given),·,·,·,-10,·,·,·
Cc1ccccc1CNC(=O)C1CCCN(c2nnc(C)c3c(C)n(-c4ccccc4)nc23)C1 (stereo not given),5,3,74*,-1,·,0,1
CNCc1ccccc1Sc1cc(O)ccc1O,-1,3,73*,58*,8,7,9
O=C(O)c1cccc(Nc2ccc([N+](=O)[O-])c3nonc23)c1,-10,-8,-8,4,·,16,·
COc1cccc(CN2C(=O)C(C)N(C(=O)c3c(F)cccc3F)c3ccccc32)c1 (stereo not given),-6,-2,56*,2,·,-7,8
NC(=O)CC[C@H](NC(=O)c1ccc(F)cc1)C(=O)OCC(=O)NCc1ccc(F)cc1,-3,-10,57*,-3,5,0,-14
Cc1ccc2nc(NC(=O)CCCc3nc4ccccc4s3)sc2c1,3,-5,-2,4,-21,-12,·
CCOc1ccc2nc(SC3CC(=O)N(c4ccc(OC)cc4OC)C3=O)sc2c1 (stereo not given),-3,-19,62*,18,9,-7,15
O=C(Nc1nccs1)C1(C(=O)C2CC2)CC(c2ccccn2)=NO1 (stereo not given),·,·,·,3,·,·,·
COc1cc2c(cc1OC)CN(c1ccc([N+](=O)[O-])cc1Cl)CC2,1,9,70*,5,2,14,-8
c1cncc(-c2nnc(-c3cccnc3)nn2)c1,-3,-1,17,2,1,-11,·
CC(C)(C)c1ccc(-c2nnc(SCc3cccc4ccccc34)n2Cc2ccco2)cc1,·,·,·,-1,·,·,·
CN(C)c1ccc(/C=C2\CCC/C(=C\c3ccccc3)C2=O)cc1,-4,17,9,-2,13,5,·
O=C(Cc1cccs1)Nc1cccc(-c2nc3cc4ccccc4cc3[nH]2)c1,4,0,66*,1,-7,2,21
CCCCCCNCC(=O)N1CCC(Cc2ccccc2)CC1,-6,-1,70*,0,·,7,-13
COc1cccc(-c2nc(N3CCCCC3)c3ccccc3n2)c1O,-14,0,77*,-6,·,-1,9
NC(=O)c1ncn([C@@H]2O[C@H](C(=O)N[C@H](Cc3c[nH]c4ccccc34)C(=O)NCC(=O)N3CCCCC3)[C@@H](O)[C@H]2O)n1,·,·,·,1,·,·,·
O=C(/C=C/c1ccco1)Nc1ccccc1C(=O)O,-15,·,1,17,-12,9,·
CCn1c(SCC#N)nc2cc(S(=O)(=O)N3CCOCC3)ccc21,-7,-7,-2,-5,·,10,·
SMILES,NOD2-RIPK2 inh,TLR9-MyD88 block,Exocytosis inh,PRMT1 inh,TLR4 MyD88 comp,ABHD5-PLIN5 inh,Granule exo CP1
Cc1c(Br)c(=O)oc2c(Br)c(O)ccc12,5,-10,-1,-1,3,-4,·
Cc1ccc(CNc2nc(-c3cccnc3)nc3ccccc23)cc1,2,-4,105*,2,·,6,-5
COc1cc(C=c2c3ccccc3n3c2cc(-c2ccccc2)[n+]3C)cc(OC)c1OC,-17,-18,19,6,·,-28,·
CCC(C)[C@H](NC(=O)Nc1ccccc1F)C(=O)OC (stereo not given in full),0,-4,83*,-2,·,-7,-13
CCOc1ccc2nc(SC3CC(=O)N(c4ccc(C)cc4)C3=O)sc2c1 (stereo not given),2,-2,56*,5,-9,-1,-4
CCCCn1c(NC(=O)CC)c(C#N)c2nc3ccccc3nc21,6,-2,5,-1,-9,7,·
CCOc1ccc(-c2cc(C(=O)NCCCn3ccnc3)c3cc(Br)ccc3n2)cc1,14,4,79*,1,·,12,80*
CCc1ccccc1NC(=O)CNC(=O)c1ccc(-n2cncn2)c([N+](=O)[O-])c1,-4,11,66*,-5,·,0,-2
CCN1/C(=C\C=C(C(C)=O)C(C)=O)Sc2ccccc21,4,8,0,-47,-5,7,·
c1ccc(OCCN2CCN(C(c3ccccc3)c3ccccc3)CC2)cc1,-1,3,84*,1,·,2,-5
COc1cc(OC)cc(C(=O)Nc2ccc(-c3nc4ccccc4o3)cc2)c1,-15,3,100*,-3,-10,2,39
CCC1(C)CC(CCNS(=O)(=O)c2ccc(C)cc2)(c2ccc(C)cc2)CCO1 (stereo not given),1,-5,57*,1,-5,9,-12
Cc1ccc(-c2csc(NC(=O)C[n+]3cc(-c4ccccc4)n4c3CCC4)n2)cc1,-2,·,-3,1,·,14,·
COc1cc2c(cc1OC)CN(c1ccc([N+](=O)[O-])cc1C#N)CC2,-1,11,77*,0,1,13,-3
Cc1cc(C)c(C)c(S(=O)(=O)N2C(=S)NC(=O)C2CC(C)C)c1C (stereo not given),-11,-5,0,2,-12,-4,·
Cn1c(Cl)c(C(=O)Nc2ccc(Cl)cc2)c2ccccc21,4,1,69*,-3,7,-3,-1
COc1ccccc1CC(=O)c1ccc(OCc2ccccc2)cc1,-7,15,81*,0,·,-10,-9
O=C(NCc1ccccn1)C1Nc2ccc(C(F)(F)F)cc2C2C=CCC12 (stereo not given),-10,8,64*,10,·,-2,-15
CC(C)Oc1ccc(C(=O)CCN2CCOCC2)cc1,8,3,59*,10,·,4,-11
CCN(CC)CCN(C(=O)c1ccc(C(=O)c2ccccc2)cc1)c1nc2cc3c(cc2s1)OCO3,6,1,-2,1,·,-2,·
COc1ccc(F)cc1-c1cc(NC(C)=O)c2ncc(-c3cccc(C(F)(F)F)c3)n2c1,-13,·,58*,-3,·,0,43
